Assay results from PubChem BioAssay (NCATS).
Where “and” joins values, the source holds several entries; their conditions need not be identical. Equal values may be shown once. Results filed as inconclusive are left out. Calls of active or inactive are those of the source. Unless noted, calls follow the shape of the dose curve; as a rule, active = well fitted curve in the direction sought with a large enough effect; inconclusive = small, poorly fitted or top-dose-only effect, or another doubt; inactive = no such curve, though single readings can be large; an effect the other way counts as inactive or inconclusive.

Key:
[1] = molecular target: Lysosomal acid glucosylceramidase (Homo sapiens) (UniProt P04062); assay: Glucocerebrosidase-p2 (AID 348; in the data active = potency below about 10 µM; also: potency is read from the fitted curve at half-maximal effect); details: purified GBA, blue fluorogenic substrate, 40 min
Outline: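 Normal human glucocerebrosidase (0.2 nM) with blue fluorogenic substrate (80 uM final) in citrate/phosphate pH 5.9 with 10mM sodium taurocholate, 0.01% tween-20; 40 min RT, NaOH/glycine stop; fluorescence Ex 365/Em 440; AC50 from a titration from 0.6 nM upwards.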

[2] = AP1 Signaling Pathway (AID 357; active = well fitted curve in either direction with a large enough effect, not every such curve was filed as active;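 also: ME-180 reporter cells stimulated with EGF at its EC50 level; % is scaled to controls: 0 for no effect and ±100 for the full control effect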); details: ME-180 AP-1-bla reporter, EGF-induced, beta-lactamase ratio, 5 h; series mostly up to 17.2 µM
Outline: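 Cells are seeded overnight, exposed to compound titrations and an EC50 level of EGF for 5 hours at 37 °C, then loaded with CCF4 dye for 2.5 hours. Beta-lactamase activity under the AP-1 element is read as a blue/green ratio.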

[3] = molecular target: Cytochrome P450 1A2 (Homo sapiens) (UniProt P05177); assay: p450-cyp1a2 (AID 410; calls by dose curve;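 also: -100% = full effect of reference inhibitor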); details: recombinant CYP1A2, luciferin-ME demethylation, luminescence; series mostly up to 25.6 µM
Outline: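 20nM CYP1A2, 100uM Luciferin-ME (=Km), 100mM KPO4; cpd 10 min RT; +NADPH regen, 60 min RT; stop/detect 20 min; luminescence. Normalized to furafylline 57 uM = full inhibition.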

[4] = NFAT Signaling Pathway (AID 444; active = well fitted curve in either direction with a large enough effect, not every such curve was filed as active;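 also: carbachol stimulus at about its EC50 of 1 µM final; % is scaled to controls: 0 for no effect and ±100 for the full control effect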); details: Jurkat NFAT-bla M1, carbachol, beta-lactamase ratio, 5 h
Outline: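 Jurkat cells carrying an NFAT-driven β-lactamase reporter and co-transfected muscarinic M1 receptor were treated with compound plus carbachol (1 uM final, an EC50 level) for 5 h at 37 °C. CCF4 loading followed for 1 h at RT; 460/530 nm ratio gave %activity.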

[5] = Stat Signaling Pathway (AID 446; active = well fitted curve in either direction with a large enough effect, not every such curve was filed as active;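 also: ME-180 cervical cancer cells given 40 pM IL-6 alongside compound; SIE-controlled beta-lactamase reporter measured as 460/530 nm FRET emission ratio; % is scaled to controls: 0 for no effect and ±100 for the full control effect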); details: ME-180 (cervical carcinoma) SIE beta-lactamase reporter, IL-6 stimulated, 5 h; series mostly up to 17.2 µM
Outline: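 Compound effects on IL-6-induced STAT reporter activity were measured in ME-180 cells. After overnight culture, cells were co-treated with 40 pM IL-6 for 5 hrs before beta-lactamase substrate loading at room temperature.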

[6] = molecular target: Glucocorticoid receptor (Homo sapiens) (UniProt P04150); assay: GR-GFP Redistribution (AID 450;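 active = compounds whose dose series gives a full or clear partial fitted curve of increased nuclear translocation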; also: potency is read from the fitted curve at half-maximal effect); details: U2OS GR-GFP nuclear translocation, laser cytometry, 2 h
[7] = molecular target: Glucocorticoid receptor (Homo sapiens) (UniProt P04150); assay: GR-EFC Redistribution (AID 451; calls by dose curve; also: potency is read from the fitted curve at half-maximal effect); details: CHO-K1 GR-EFC translocation, beta-gal luminescence, 2 h
Outline: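 CHO-K1 cells stably expressing nuclear-localized β-gal enzyme acceptor and GR fused C-terminally to the enzyme donor fragment; ligand-driven nuclear translocation restores β-gal by complementation. Compounds titrated up to 46 uM final, 2 h at 37 °C; luminescence read.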

[8] = molecular target: Mitogen-activated protein kinase 10 (Mus musculus) (UniProt Q61831); assay: JNK3 AlphaScreen Assay (AID 530; active = well fitted curve in either direction with a large enough effect, not every such curve was filed as active;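 also: kinase came from lysate of stimulated human HepG2 cells; signal reports phosphorylation of biotinylated GST-cJun 1-79 at Ser73 with 10 µM ATP; % is scaled to controls: 0 for no effect and ±100 for the full control effect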); details: JNK3 lysate, c-Jun phosphorylation; series mostly up to 57.1 µM
Outline: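 Biotinylated GST-cJun(1-79) served as substrate for JNK3 in HepG2 lysates stimulated with IL-1beta and TNF-alpha. ATP was 10 uM final, pH 7.6. Ser73 phosphorylation was quantified by AlphaScreen (680 nm excitation).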

[9] = molecular target: 3',5'-cyclic-AMP phosphodiesterase 4B (Homo sapiens) (UniProt Q07343); assay: qHTS Assay for Inhibitors of PDE-IV (AID 607; active = well fitted activation curve with a large enough effect in the main read-out, with a control signal flat, not every such curve was filed as active; also: % of control where 0% means no effect); details: HEK293 ACTOne CNG channel cells, membrane potential fluorescence; series mostly up to 22.9 µM
Outline: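 ACTOne HEK293 cells carry a modified cAMP-gated CNG channel and express endogenous PDE4; plated 1000 cells/well, compounds up to 22.9 uM final. Membrane-potential dye fluorescence (ex 535/em 590) was read; parental cells received 10 uM forskolin + 100 uM RO 20-1724.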

[10] = qHTS Assay for Lipid Storage Modulators (AID 1519; calls by dose curve); details: Drosophila S3 cells, BODIPY lipid droplet/cell ratio, laser cytometry, cells loaded with oleic acid
Outline: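 Cells seeded at 5,000 per well were treated with compounds over a concentration series and loaded with oleic acid (400 uM, as added). Lipid droplet fluorescence (488 nm excitation, 500-530 nm channel) was read by laser-scanning cytometry and normalized to 20 uM Triacsin C.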

[11] = molecular target: Ubiquitin carboxyl-terminal hydrolase 1 (Homo sapiens) (UniProt O94782); assay: Inhibitors of USP1/UAF1: Pilot qHTS (AID 504865); details: purified USP1/UAF1, Ub-rhodamine cleavage fluorescence; series mostly up to 114 µM;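 also: rhodamine fluorescence freed from ubiquitin-rhodamine substrate followed over time; top concentration of the series differs between compounds; % is scaled to controls: 0 for no effect and ±100 for the full control effect; nearly all actives have a fitted effect of over 35% in size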
Outline: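 Kinetic fluorescence assay: 1nM USP1/UAF1, 15 min compound preincubation, then 150nM Ub-Rho; 480/540 nm.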

[12] = qHTS profiling for inhibitors of Plasmodium falciparum proliferation (AID 504749);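 also: 0% = DMSO vehicle and full inhibition = artemisinin control; nearly all actives have a fitted effect of over 60% in size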; details: P. falciparum in erythrocytes, SYBR Green DNA, 72 h
Outline: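 Fluorescence of SYBR Green-bound parasite DNA, read at 485/535 nm, served as the growth measure. Infected erythrocytes were cultured with compound 72 h; artemisinin (0.29 uM) and DMSO wells defined the normalization range.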

[13] = molecular target: Cytochrome P450 3A4 (Homo sapiens) (UniProt P08684); assay: qHTS Assay for Activators of Cytochrome P450 3A4 (AID 885); details: recombinant CYP3A4, Luciferin-PPXE luminescence, 60 min; series mostly up to 57.1 µM; also: nearly all actives have a fitted effect of over 65% in size
Outline: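 CYP3A4 activity: Luciferin-PPXE O-dealkylation, 25uM substrate, 200mM KPO4, RT throughout. Read-out is luciferase luminescence; higher values reflect activation.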

[14] = Confirmation and Secondary Assay for Modulators of Hemoglobin Beta Chain Splicing at IVS2 654 locus (AID 910); details: HeLa EGFP-654 splicing reporter, GFP fluorescence, 48 h; series mostly up to 46.1 µM;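 also: per-well total GFP intensity by laser scanning cytometry after 2-day treatment; % of control where 0% means no effect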
Outline: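 HeLa cells stably carrying EGFP interrupted by mutant beta-globin IVS2-654 intron (CMV-driven) were treated with compound for 2 days at 37C; corrected splicing was scored as total peak GFP intensity per well (488 nm excitation, 500-520 nm emission).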

[15] = Confirmation and Secondary Assay for Modulators of Hemoglobin Beta Chain Splicing at IVS2 705 locus (AID 930); details: HeLa EGFP-705 splicing reporter, GFP fluorescence, 48 h; series mostly up to 46.1 µM;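 also: HeLa cells stably expressing the EGFP-705 splicing reporter; GFP fluorescence per well restored by corrected splicing of the IVS2-705 intron in EGFP; % of control where 0% means no effect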
Outline: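 HeLa IVS2-705 EGFP reporter cells, 500/well, compound 2 d at 37C; correct splicing yields fluorescent EGFP. Control: 500 nM antisense PNA. Read-out: total peak GFP intensity.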

[16] = molecular target: Voltage-gated inwardly rectifying potassium channel KCNH2 (Homo sapiens) (UniProt Q12809); assay: qHTS Assay for Small Molecule Inhibitors of the Human hERG Channel Activity (AID 588834); details: U2OS BacMam hERG, FluxOR thallium flux fluorescence; series mostly up to 92.2 µM;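 also: U2OS cells transduced with hERG by BacMam; top concentration of the series differs between compounds; % is scaled to controls: 0 for no effect and ±100 for the full control effect; lower thallium flux fluorescence means stronger hERG block; nearly all actives have a fitted effect of over 50% in size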
Outline: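 Cells were infected with hERG-BacMam virus for 4 hrs at room temperature, grown overnight, then seeded at 2000/well. After dye loading and roughly 10 min compound treatment, thallium influx was triggered and fluorescence recorded.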

[17] = tested on: HIV-1 nucleocapsid protein NCp7 (binding to TG oligonucleotide); assay: HIV Nucleocapsid (AID 346; call rule not given here;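 also: potency is read from the fitted curve at half-maximal effect; potency is for inhibitors that block NC binding and lower polarization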); details: HIV-1 NC / fluorescein-TGTGTGTG probe, fluorescence polarization
Outline: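 NCp7 100 nM + fluorescein TG4xF 10 nM; Hepes pH 7.5/250mM NaCl/1uM ZnCl2/0.004% PEG 20000; 1 hr RT; FP, 45 s exposure; oligo-only wells as negative control.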

[18] = molecular target: Cytochrome P450 3A4 (Homo sapiens) (UniProt P08684); assay: qHTS Assay for Inhibitors and Substrates of Cytochrome P450 3A4 (AID 884); details: recombinant CYP3A4, Luciferin-PPXE luminescence; series mostly up to 57.1 µM; also: potency is read from the fitted curve at half-maximal effect; nearly all actives have a fitted effect of over 50% in size
Outline: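 Luminescent readout of luciferin produced by CYP3A4 (20 nM) dealkylation of Luciferin-PPXE, 25 uM (its KM). NADPH-driven reaction ran 60 min at RT after 10 min compound preincubation; data scaled to 57 uM ketoconazole as 100% inhibition.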

[19] = measured here: cell count channel max response
[20] = measured here: lipid channel max response
[21] = at 12.8 µM (top of the series), parasite line A

Chain of Ubiquitin carboxyl-terminal hydrolase 1 (Homo sapiens) (O94782 whole entry, looked up): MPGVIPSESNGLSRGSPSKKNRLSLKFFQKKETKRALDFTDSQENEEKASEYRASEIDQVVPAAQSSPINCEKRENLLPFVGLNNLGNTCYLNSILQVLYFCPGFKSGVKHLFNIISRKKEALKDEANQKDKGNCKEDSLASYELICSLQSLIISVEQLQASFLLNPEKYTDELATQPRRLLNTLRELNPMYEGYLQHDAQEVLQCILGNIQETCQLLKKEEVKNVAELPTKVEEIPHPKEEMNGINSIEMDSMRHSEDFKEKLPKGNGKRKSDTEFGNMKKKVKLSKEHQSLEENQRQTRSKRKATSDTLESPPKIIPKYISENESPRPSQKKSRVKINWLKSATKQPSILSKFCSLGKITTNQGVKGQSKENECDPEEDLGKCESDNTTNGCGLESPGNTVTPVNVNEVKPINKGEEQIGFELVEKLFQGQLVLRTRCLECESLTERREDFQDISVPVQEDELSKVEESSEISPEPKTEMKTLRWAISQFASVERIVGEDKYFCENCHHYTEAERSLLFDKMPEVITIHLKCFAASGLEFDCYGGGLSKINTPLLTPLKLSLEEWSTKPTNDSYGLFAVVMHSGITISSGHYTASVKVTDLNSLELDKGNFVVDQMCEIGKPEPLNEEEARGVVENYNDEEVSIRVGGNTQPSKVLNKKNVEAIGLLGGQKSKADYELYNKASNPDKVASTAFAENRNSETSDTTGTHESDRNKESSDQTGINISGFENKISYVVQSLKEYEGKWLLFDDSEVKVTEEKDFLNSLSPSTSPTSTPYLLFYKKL
Chain of Cytochrome P450 1A2 (Homo sapiens) (P05177 whole entry, looked up): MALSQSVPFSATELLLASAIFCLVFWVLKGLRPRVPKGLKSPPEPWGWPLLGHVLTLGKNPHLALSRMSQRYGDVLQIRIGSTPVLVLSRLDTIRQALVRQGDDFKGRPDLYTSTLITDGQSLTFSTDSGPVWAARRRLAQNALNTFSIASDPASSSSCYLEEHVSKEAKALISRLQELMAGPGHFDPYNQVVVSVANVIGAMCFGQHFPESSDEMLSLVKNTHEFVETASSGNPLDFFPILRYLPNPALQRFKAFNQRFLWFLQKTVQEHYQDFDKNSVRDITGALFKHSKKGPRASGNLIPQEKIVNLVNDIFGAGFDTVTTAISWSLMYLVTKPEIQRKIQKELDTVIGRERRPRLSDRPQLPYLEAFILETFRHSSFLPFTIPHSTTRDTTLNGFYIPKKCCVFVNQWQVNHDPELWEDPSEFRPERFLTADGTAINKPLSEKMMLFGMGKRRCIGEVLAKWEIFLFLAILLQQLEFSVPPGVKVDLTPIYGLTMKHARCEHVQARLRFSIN
Chain of Cytochrome P450 3A4 (Homo sapiens) (P08684 whole entry, looked up): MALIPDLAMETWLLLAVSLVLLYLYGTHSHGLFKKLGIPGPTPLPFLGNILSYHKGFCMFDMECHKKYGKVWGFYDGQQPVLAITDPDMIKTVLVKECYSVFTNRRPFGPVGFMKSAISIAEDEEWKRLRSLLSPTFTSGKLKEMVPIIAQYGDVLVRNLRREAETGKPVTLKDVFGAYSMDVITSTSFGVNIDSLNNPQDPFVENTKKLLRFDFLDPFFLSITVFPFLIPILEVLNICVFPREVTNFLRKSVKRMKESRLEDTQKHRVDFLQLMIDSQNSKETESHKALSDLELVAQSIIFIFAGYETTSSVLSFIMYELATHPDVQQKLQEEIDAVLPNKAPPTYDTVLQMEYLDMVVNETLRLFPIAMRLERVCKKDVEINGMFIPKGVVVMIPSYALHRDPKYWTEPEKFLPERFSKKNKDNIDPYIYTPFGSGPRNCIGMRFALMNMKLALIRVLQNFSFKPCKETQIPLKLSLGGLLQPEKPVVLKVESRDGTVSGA
Chain of Glucocorticoid receptor (Homo sapiens) (P04150 whole entry, looked up, the tested form may be a part): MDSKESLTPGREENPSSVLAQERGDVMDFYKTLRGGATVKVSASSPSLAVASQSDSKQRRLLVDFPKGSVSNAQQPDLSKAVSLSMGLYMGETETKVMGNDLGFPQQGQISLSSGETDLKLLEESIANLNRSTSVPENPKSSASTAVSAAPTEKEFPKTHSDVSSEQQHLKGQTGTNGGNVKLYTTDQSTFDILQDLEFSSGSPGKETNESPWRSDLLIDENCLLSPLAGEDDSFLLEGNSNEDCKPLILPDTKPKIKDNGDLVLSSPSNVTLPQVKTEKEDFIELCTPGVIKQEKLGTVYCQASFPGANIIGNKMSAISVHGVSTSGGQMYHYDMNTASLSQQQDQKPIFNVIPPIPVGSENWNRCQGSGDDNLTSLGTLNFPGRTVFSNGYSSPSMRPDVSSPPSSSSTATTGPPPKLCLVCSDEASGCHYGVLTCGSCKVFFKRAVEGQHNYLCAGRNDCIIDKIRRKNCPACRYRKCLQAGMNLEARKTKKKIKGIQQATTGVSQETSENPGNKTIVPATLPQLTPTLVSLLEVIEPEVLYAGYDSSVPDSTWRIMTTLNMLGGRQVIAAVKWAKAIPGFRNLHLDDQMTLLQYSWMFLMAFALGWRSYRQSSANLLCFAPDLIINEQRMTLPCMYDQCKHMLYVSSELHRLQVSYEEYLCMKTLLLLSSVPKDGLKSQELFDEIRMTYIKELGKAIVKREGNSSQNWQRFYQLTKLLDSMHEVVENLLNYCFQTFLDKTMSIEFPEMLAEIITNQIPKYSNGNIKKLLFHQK
Chain of 3',5'-cyclic-AMP phosphodiesterase 4B (Homo sapiens) (Q07343 whole entry, looked up): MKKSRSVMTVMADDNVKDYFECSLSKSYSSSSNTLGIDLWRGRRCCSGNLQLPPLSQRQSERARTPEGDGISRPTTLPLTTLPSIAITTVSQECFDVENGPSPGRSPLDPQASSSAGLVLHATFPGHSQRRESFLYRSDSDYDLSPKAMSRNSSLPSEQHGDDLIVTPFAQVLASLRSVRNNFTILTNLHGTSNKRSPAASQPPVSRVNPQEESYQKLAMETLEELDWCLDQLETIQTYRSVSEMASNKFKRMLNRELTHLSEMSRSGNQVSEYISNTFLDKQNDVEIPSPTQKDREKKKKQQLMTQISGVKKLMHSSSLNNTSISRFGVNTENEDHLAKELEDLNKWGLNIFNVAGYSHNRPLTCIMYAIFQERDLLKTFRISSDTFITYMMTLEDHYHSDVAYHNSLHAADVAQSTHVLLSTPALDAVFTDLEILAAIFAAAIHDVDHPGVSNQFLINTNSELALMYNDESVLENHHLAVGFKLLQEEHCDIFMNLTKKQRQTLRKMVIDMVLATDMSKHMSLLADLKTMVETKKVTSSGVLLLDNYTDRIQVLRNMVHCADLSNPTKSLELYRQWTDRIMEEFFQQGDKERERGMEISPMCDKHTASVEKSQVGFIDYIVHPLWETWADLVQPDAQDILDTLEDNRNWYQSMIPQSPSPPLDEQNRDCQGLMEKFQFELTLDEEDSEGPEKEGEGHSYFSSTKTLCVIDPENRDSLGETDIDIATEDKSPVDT
Chain of Lysosomal acid glucosylceramidase (Homo sapiens) (P04062 whole entry, looked up): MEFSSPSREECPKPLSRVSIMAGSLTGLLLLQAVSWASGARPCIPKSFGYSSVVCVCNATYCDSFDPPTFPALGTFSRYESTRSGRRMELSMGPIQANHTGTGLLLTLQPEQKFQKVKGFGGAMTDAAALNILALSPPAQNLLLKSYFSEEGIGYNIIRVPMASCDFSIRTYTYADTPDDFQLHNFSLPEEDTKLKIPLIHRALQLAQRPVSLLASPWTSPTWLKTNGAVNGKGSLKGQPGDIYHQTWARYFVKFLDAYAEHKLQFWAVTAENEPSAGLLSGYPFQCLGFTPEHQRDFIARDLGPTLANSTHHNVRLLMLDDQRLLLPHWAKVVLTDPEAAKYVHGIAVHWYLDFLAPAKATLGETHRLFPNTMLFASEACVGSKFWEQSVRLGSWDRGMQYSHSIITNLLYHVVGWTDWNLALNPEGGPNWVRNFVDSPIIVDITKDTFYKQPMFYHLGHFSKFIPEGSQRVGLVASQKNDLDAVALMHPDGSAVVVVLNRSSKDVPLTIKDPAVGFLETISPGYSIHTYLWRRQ
Chain of Voltage-gated inwardly rectifying potassium channel KCNH2 (Homo sapiens) (Q12809 whole entry, looked up): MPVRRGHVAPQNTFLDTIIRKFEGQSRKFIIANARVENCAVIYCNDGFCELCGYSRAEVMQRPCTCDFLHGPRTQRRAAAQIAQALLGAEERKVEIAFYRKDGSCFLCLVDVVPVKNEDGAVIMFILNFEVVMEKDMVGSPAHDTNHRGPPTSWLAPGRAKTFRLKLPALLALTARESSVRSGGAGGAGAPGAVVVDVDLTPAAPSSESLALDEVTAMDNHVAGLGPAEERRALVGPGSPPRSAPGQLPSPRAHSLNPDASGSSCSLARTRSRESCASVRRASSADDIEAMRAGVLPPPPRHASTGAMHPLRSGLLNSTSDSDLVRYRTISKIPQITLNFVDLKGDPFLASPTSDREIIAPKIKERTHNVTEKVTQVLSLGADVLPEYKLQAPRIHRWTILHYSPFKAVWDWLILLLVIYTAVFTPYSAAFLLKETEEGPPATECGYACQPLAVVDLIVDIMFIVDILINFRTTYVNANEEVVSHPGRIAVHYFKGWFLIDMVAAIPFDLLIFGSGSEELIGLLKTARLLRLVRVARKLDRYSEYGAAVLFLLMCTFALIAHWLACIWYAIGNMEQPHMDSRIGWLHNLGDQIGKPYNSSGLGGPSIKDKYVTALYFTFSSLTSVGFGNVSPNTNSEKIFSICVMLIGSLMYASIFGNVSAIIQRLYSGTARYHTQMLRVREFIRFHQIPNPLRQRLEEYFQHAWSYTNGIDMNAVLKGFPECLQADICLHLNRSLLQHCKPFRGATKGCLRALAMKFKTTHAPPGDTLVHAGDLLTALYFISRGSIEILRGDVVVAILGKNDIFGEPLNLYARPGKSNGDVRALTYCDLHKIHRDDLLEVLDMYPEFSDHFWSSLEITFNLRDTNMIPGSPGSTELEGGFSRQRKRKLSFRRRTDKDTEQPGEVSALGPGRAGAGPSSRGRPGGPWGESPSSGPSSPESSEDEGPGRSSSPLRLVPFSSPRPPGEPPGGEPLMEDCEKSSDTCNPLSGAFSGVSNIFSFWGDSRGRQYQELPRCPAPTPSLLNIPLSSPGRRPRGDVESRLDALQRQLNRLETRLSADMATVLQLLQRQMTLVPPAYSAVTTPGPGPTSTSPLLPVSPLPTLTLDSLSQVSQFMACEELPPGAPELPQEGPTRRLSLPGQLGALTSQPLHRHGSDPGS

C[N+]1([O-])[C@@H]2CC(OC(=O)[C@@H](CO)c3ccccc3)C[C@@H]1[C@H]1O[C@H]12 (stereo partly specified)
27.4%: max response [10, 20]
inactive: Potency [1] > 11.4 µM | outcome [2] | Potency [3] | outcome [5] | Potency [6] > 20.6 µM and > 46 µM | Potency [7] > 20.6 µM and > 9.22 µM | outcome [8] | Potency [9] | activity change, negative = inhibition ([10]; at 25.7 µM (top of the series)) 0.148% | Potency [11] | activity, negative = inhibition [12, 21] -0.201% | activity, negative = inhibition ([12]; at 12.8 µM (top of the series), parasite line B) -5.73% | activity, negative = inhibition ([12]; at 28.7 µM (top of the series), parasite line A) 13.1% | activity, negative = inhibition ([12]; at 28.7 µM (top of the series), parasite line B) 10.8%
26%: max response [10, 19]
active: activity change, negative = inhibition ([4]; at 7.69 µM (top of the series)) -78.2% | activity change, negative = inhibition ([4]; at 17.2 µM (top of the series)) -52.1%

C/C=C/c1ccc2c(c1)OCO2
10.4%: max response [10, 19]
20.9%: max response [10, 20]
inactive: Potency [13] | Potency [14] | Potency [15] | activity change, negative = inhibition ([10]; at 57.5 µM (top of the series)) 7.07% | Potency [16]

O=C(Oc1ccccc1)N1CCC2(CCCN(C(c3ccccc3)c3ccccc3)C2)CC1
7.72%: max response [10, 19]
inactive: Potency [17] > 20 µM | Potency [1] > 11.4 µM | Potency [3] | Potency [7] > 46 µM | outcome [8] | Potency [9] | activity change, negative = inhibition ([10]; at 57.5 µM (top of the series)) 6.26%
16.7%: max response [10, 20]

CC(C)c1c(CN(C)[C@@H](C)Cc2ccccc2)n(C)n(-c2ccccc2)c1=O
active: Potency [18] 3.98 µM
-13.6%: max response [10, 19]
-14.7%: max response [10, 20]
inactive: outcome [2] | Potency [3] | activity change, negative = inhibition ([4]; at 17.2 µM (top of the series)) -17.7% | outcome [5] | Potency [6] > 20.6 µM | Potency [7] > 20.6 µM | outcome [8] | Potency [9] | Potency [13] | activity change, negative = inhibition ([10]; at 25.7 µM (top of the series)) -3.14% | activity, negative = inhibition [12, 21] 6.98%

ClC1=C(Cl)C2(Cl)C3C(Cl)C=CC3C1(Cl)C2(Cl)Cl (stereo unspecified)
active: Potency [18] 10 µM
18.4%: max response [10, 20]
inactive: Potency [13] | Potency [14] | Potency [15] | activity change, negative = inhibition ([10]; at 57.5 µM (top of the series)) 4.59% | Potency [11]
11.3%: max response [10, 19]
